Data as given in PubChem BioAssay (Tox21).
Where “and” joins values, the source holds several entries; their conditions need not be identical. Equal entries are not always repeated. Inconclusive results are not listed. A call without a number means that no potency is given here. The source holds several records for some structures; these can differ, active in one and inactive in another. Calls of active or inactive are those of the source. The call rests on the fitted dose curve; in most records, active means well fitted cell-killing curve with a large enough effect in the repeat runs; inconclusive means weak or mixed curves; inactive means flat fitted curve, though single readings scatter.

Test: qHTS RealTime-Glo MT Cell Viability Assay in HepG2 cells - 32 hour (AID 1224877); further: nearly all actives have a fitted effect of over 55% in size
Conditions: RealTime-Glo luminescence; series mostly up to 76.8 µM; activity change, negative = cytotoxic: at the top concentration
Text: U.S. Tox21 Program National Center for Advancing Translational Sciences [NCATS] NIH Chemical Genomics Center [NCGC] U.S. Environmental Protection Agency [EPA] National Institutes of Environmental Health Sciences [NIEHS] National Toxicology Program [NTP] U.S. Food and Drug Administration [FDA] Tox21 Assay Overview: Measure of cell viability is critical in the cell-base assay. Analysis of cell viability is necessary for the characterization of cell responses to cytotoxic drugs and environmental stress. A RealTime-Glo MT Cell Viability Assay to monitor cell viability in real time of continues cell culture during 40 hours of compound treatment was used to screen Tox21 10K library compounds in HepG2 cells. The RealTime-Glo MT Cell Viability Assay is a nonlytic, homogeneous, bioluminescent method to measure cell viability in real time using a simple, plate-based method. The assay involves adding NanoLuc luciferase and a cell-permeant prosubstrate to cells in culture. Viable cells reduce the proprietary prosubstrate to generate a substrate for NanoLuc luciferase. This substrate diffuses from cells into the surrounding culture medium, where it is rapidly used by the NanoLuc Enzyme to produce a luminescent signal. The signal correlates with the number of viable cells, making the assay well suited for cytotoxicity studies.
Tox21 Assay Protocol Summary: The mixture of HepG2 cell suspension and reagents were dispensed at 600cells/6 ul/well in 1536-well tissue culture treated black solid bottom plates using a Multidrop dispenser. After the assay plates were incubated at a 37 C/5% CO2 incubator for 5 hours, 23 nL of compounds dissolved in DMSO, positive and negative controls was transferred to the assay plate by a pintool work station. The plates were incubated at 37 C for 40 hours. The luminescence intensity were measured at 0h, 8h, 16h, 24h, 32h and 40h time points using ViewLux plate reader during compound treatment.
Potency means the concentration at half of the fitted maximal effect.

| SMILES | Potency | activity change, negative = cytotoxic |
| --- | --- | --- |
| S=C(NC1CCCCC1)NC1CCCCC1 | inactive | – |
| Cn1cnc([N+](=O)[O-])c1Sc1ncnc2nc[nH]c12 | inactive | – |
| C#C[C@]1(O)CC[C@H]2[C@@H]3CCc4cc(OC)ccc4[C@H]3CC[C@@]21C | inactive | – |
| CCCCOCCOCCO | inactive | – |
| CN(C)CCC=C1c2ccccc2CCc2ccccc21 | inactive and 49 µM (active) | – |
| COC(=O)c1ccccc1 | inactive | – |
| O=C=Nc1ccc(Cc2ccc(N=C=O)cc2)cc1 | inactive | – |
| O=C(O)c1ccccc1Nc1cccc(C(F)(F)F)c1 | inactive | – |
| CC(C)OC(=O)C(C)(C)Oc1ccc(C(=O)c2ccc(Cl)cc2)cc1 | inactive | – |
| c1ccncc1 | inactive | – |
| C/C=C/C(=O)O | inactive | – |
| c1ccc2sc(SSN3CCOCC3)nc2c1 | inactive and 49 µM (active) | – |
| Nc1ccc(S(=O)(=O)Nc2cnc3ccccc3n2)cc1 | inactive | – |
| Nc1ccccc1N | inactive | – |
| CC(=O)C1(C)CC2=C(CCCC2(C)C)CC1C (stereo not given) | inactive | – |
| CC(C)OC=O | inactive | – |
| CCCCOCCOCCOCCO | inactive | – |
| Nc1ccc(Nc2ccccc2)cc1 | inactive | – |
| COC(=O)CCC(=O)OC | inactive | – |
| C[C@]12CC[C@H]3[C@@H](CCC4=CC(=O)CC[C@@]43C)[C@@H]1CC[C@@H]2C(=O)CO | inactive | – |

| SMILES | Potency | activity change, negative = cytotoxic |
| --- | --- | --- |
| CCCCCCCCCC(=O)OC | inactive | – |
| OCCO | inactive | – |
| O=C(OCc1ccccc1)c1ccccc1O | inactive | – |
| CCCC(=O)O | inactive | – |
| CC(C)OB(OC(C)C)OC(C)C | inactive | – |
| CCCc1c(OCCCCc2nn[nH]n2)ccc(C(C)=O)c1O | inactive | – |
| COc1ccc(OC)c(C(O)CNC(=O)CN)c1 (stereo not given) | inactive | – |
| C=CC(C)(CCC=C(C)C)OC(C)=O (stereo not given) | inactive | – |
| O=CCc1ccccc1 | inactive | – |
| O=C(COc1ccc(Cl)cc1)N1CCN(Cc2ccc3c(c2)OCO3)CC1 | inactive | – |
| O=Cc1ccccc1O | inactive | – |
| c1cc(N(CC2CO2)CC2CO2)ccc1OCC1CO1 (stereo not given) | – | 0.517% (inactive) |
| Cc1ccc(C)c(O)c1C | inactive | – |
| O=S(=O)(O)c1ccc(O)cc1 | inactive | – |
| CN(C)C(=N)N=C(N)N | inactive | – |
| COc1c(Cl)c(Cl)c(Cl)c(Cl)c1Cl | inactive | – |
| COc1cc([C@@H]2c3cc4c(cc3[C@H](O)[C@H]3COC(=O)[C@H]23)OCO4)cc(OC)c1OC | inactive | – |
| Nc1ncnc2nc[nH]c12 | inactive | – |
| C=C(C)C1CC=C(C)CC1 (stereo not given) | inactive | – |
| O=C(c1ccccc1)c1ccc(O)cc1O | inactive | – |
